Screen size: about 360,000 compounds; about 130 (0.036%) were called active. This is one part of a sample in which actives are shown more often than they occur. Cut-off read from the data, not from the text of the source: active = potentiation above about 30%; inactive = the rest.
target: D(1A) dopamine receptor (Homo sapiens) (UniProt P21728); assay: Potentiators of Human D1 Dopamine Receptor: qHTS; details: HEK293 TREx D1 cells, calcium flux, dopamine EC20 potentiation; at 10 µM; hits give high values; note: 0% is about no effect
Sequence (P21728 whole entry, looked up): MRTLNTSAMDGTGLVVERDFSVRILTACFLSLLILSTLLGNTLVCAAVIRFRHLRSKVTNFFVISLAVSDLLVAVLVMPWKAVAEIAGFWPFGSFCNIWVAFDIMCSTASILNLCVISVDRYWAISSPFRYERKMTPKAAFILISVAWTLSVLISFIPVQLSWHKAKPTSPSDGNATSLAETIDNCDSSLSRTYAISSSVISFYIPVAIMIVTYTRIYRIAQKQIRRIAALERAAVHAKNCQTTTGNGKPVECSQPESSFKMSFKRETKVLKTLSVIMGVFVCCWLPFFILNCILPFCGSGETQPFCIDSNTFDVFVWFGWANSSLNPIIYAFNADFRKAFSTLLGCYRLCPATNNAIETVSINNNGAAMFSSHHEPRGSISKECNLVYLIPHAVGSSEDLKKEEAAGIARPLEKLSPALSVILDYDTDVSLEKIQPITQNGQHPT

potentiation, inactive:
CN1CCOc2cc(S(=O)(=O)N3CCN(S(=O)(=O)c4c(F)cccc4F)CC3)cnc21 -1.8%
O=C(Nc1ccc(C(=O)OCc2cc(=O)n3nc(C4CC4)sc3n2)cc1)c1ccc(F)cc1 -0.15%
Cc1cccc2nc(-c3ccc(Cl)s3)c(Nc3ccc4c(c3)OCCO4)n12 1.7%
CCN(CC)S(=O)(=O)c1ccc2c(c1)nc(CN(C)C(=O)Nc1ccc(Cl)cc1)n2C 0.4%
Cc1csc2nc(COC(=O)c3ccccc3NC(=O)c3ccccc3Cl)cc(=O)n12 1.1%
CCCCC(CC)CNC(=O)C1CCN(S(=O)(=O)c2cccc3nsnc23)CC1 (stereo not drawn) 3.8%
CCS(=O)(=O)c1nc(S(=O)(=O)c2ccc(C)cc2)c(NCc2ccc(Cl)cc2)s1 -2.95%
CCOC(=O)c1c(NC(=O)/C=C/c2ccc(OC)cc2)sc2c1CCC(C)C2 (stereo not drawn) 0.15%
N#CN1CCC(NS(=O)(=O)c2cccc(F)c2)C1 (stereo not drawn) -6.75%
CCOc1ccc(OCC)c(NC(=O)c2c(C)nn(-c3ccccc3)c2-n2cccc2)c1 -0.5%
CCN(CCCNC(=O)Cn1ncc2c3ccccc3n(C)c2c1=O)Cc1ccccc1 -1.8%
CCOc1ccc(C2CC(=O)c3c([nH]c(C(=O)OCc4ccccc4)c3C)C2)cc1 (stereo not drawn) -3.65%
O=C1Cc2cc(S(=O)(=O)Nc3ccc(OC(F)(F)F)cc3)cc3c2N1CCC3 1.65%
Cc1ccc(NC(=O)C2CCN(S(=O)(=O)c3cc(-c4noc(C)n4)ccc3C)CC2)c(C)c1 -4.05%
O=C(c1cnn(-c2ccc(F)cc2)c1-n1cccc1)N1CCN(c2ccc(F)cc2)CC1 -1.95%
CCc1ccc(N2C(=O)CN(S(=O)(=O)CC)CC2(C)C(=O)NC2CCCCC2)cc1 (stereo not drawn) -0.1%
CC(C)CNc1ncnc2c1nnn2C 2.3%
O=C(CSc1n[nH]c(-c2ccccc2)n1)N1CCCCC1 2.7%
Cc1ccc(Cn2ncc3c4sc(C)cc4n(C)c3c2=O)c(C)c1 0.9%
CCC1=Nc2cc(C(=O)NCCCOC(C)C)ccc2Sc2ccc(C)cc21 3.75%
Cc1cc2c(cc1S(=O)(=O)CCC(=O)Nc1ccc(OC(F)(F)F)cc1)OCC(=O)N2 -3.35%
Cc1c(C(=O)Nc2cccc(Cl)c2)oc2ccc(S(=O)(=O)N3CCOCC3)cc12 -2.25%
CCc1ccc(NS(=O)(=O)c2ccc3[nH]cc(C(=O)NCCc4cccc(C)c4)c(=O)c3c2)cc1 2.6%
Cc1ccc(-n2ncc(C(=O)N(C)Cc3ccccc3)c2-n2cccc2)cc1 -0.5%
Cc1ccc(CN2COc3cc(C)c4c(oc(=O)c5ccccc54)c3C2)cc1 -0.2%
CCCCn1c(=O)c2oc3ccccc3c2n(CC(=O)Nc2ccccc2OC)c1=O 1.65%
Cc1cccc(C(=O)N2c3nc(-c4ccco4)nn3C3(CCCCC3)[C@@H]3CCCC[C@@H]32)c1 -0.1%
Cc1cc(F)ccc1NC1(c2ccccc2)C(=O)c2ccccc2C1=O -5.75%
Cc1ccccc1C(=O)Nc1nnc(S(=O)(=O)N(C)c2ccc(Cl)cc2)s1 -0.45%
COc1cccc(C(=O)Nc2ccc(-c3cc(C(F)(F)F)nn3-c3ccccc3)cc2)c1 -4.85%
CCOC(=O)c1c(C)n(S(=O)(=O)c2ccc(C)cc2C)c2ccc(NS(=O)(=O)c3ccc(C)cc3C)cc12 -1.05%
COc1ccc(CCNc2nc(-c3ccc(Cl)cc3)cc(C(F)(F)F)n2)cc1OC 0.65%
Cc1cc2c(s1)c1cnn(Cc3cc(F)c(Cl)cc3Cl)c(=O)c1n2C -0.95%
Cc1ccc(S(=O)(=O)N2CCC(C(=O)Nc3cc(C)ccc3C)CC2)cc1 -2.85%
Cc1ccc(CNC(=O)CCc2c(C)nc3c(c(C)nn3-c3ccccc3)c2C)cc1 -2.25%
COc1ccc(N2CCN(S(=O)(=O)CCNC(=O)C(c3ccccc3)c3ccccc3)CC2)cc1 -0.4%
COC(=O)c1c(NC(=O)C(C)Oc2ccc(Cl)c(C)c2)sc(C)c1C (stereo not drawn) 0.65%
COc1cccc(-c2nnc(SCC(=O)N3CCC(C)CC3)o2)c1 -1.7%
Cc1ccccc1CNC(=O)CCc1cn(Cc2ccccc2C)c2ccccc12 -5.7%
Cc1ccc(C)c(Cn2c(C(=O)O)c(CNCc3cccs3)c3ccccc32)c1 19.9%
COc1ccc(Cc2nc3ccc(C(=O)NCc4ccccc4C)cc3o2)cc1 -2.05%
O=C(Cc1ccc(Cl)cc1)NCC(c1cccs1)S(=O)(=O)c1ccc(Cl)cc1 (stereo not drawn) -0.5%
CC(=O)c1ccc(NC(=O)CSc2nc(-c3ccccc3F)nc3c2c(=O)n(C)c(=O)n3C)cc1 -0.45%
CCSc1nnc(NC(=O)c2cc(=O)c3cc(C)c(C)cc3o2)s1 0.15%
COC(=O)c1ccccc1NC(=O)c1ccc(C#N)cc1 3.5%
O=C(Cn1c(=O)n(Cc2cccs2)c(=O)c2cccnc21)Nc1ccc(F)cc1 -2.6%
COc1ccc(-c2cccc(NS(=O)(=O)c3cc(C)c(OC)c(C)c3C)c2)nn1 -2.1%
Cc1ccc(SCC(=O)Nc2ccc3oc(-c4ccccc4C)nc3c2)cc1 -0.2%

Reference: PubChem BioAssay AID504651 (National Center for Advancing Translational Sciences (NCATS), 2011)
